Assay outcomes: PubChem BioAssay, National Center for Advancing Translational Sciences (NCATS)
Only some compounds are listed: those with a hit (about 2.8% of all), similar ones and a draw of the others.
Pol eta inh-1 = qHTS for Inhibitors of Polymerase Eta | Potency, µM (doses to about 114 µM), without a hit: at the top dose activity change, negative = inhibition, hits mostly inhibitors | 1.2% of 390,000 active | recombinant Pol eta, fluorescent DNA replication assay; note: potency is the fitted concentration of half-maximal effect; % is set by controls: 0 for no effect and ±100 for the full control effect
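Pol eta at 10 nM preincubated with compounds 15 min at room temperature; reaction started with fluorescent substrate (50 nM final) and read kinetically at 0 and 10 min.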
Pol kappa inh-1 = qHTS for Inhibitors of Polymerase Kappa. DNA polymerase kappa (Homo sapiens), Q9UBT6. purified Pol kappa, fluorescent DNA synthesis assay, 10 min. Potency, µM (series often up to 107 µM), for the others: at the top dose activity, negative = inhibition, most hits filed as inhibitors. 0.53% of 400,000 active. AID 588579, 2011; note: potency is the fitted concentration of half-maximal effect; % is set by controls: 0 for no effect and ±100 for the full control effect
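10 nM Pol kappa was preincubated with compounds for 15 min at room temperature. Reaction started with 50 nM (final) substrate. Fluorescence read kinetically at 0 and 10 min.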
PI5P4Ka inh = qHTS for Inhibitors of phosphatidylinositol 5-phosphate 4-kinase (PI5P4K) | PI5P4Kalpha enzyme, ADP-Glo luminescence, 60 min; stronger effect = lower value | max response, % | Phosphatidylinositol 5-phosphate 4-kinase type-2 alpha (Homo sapiens), P48426 | 1.2% of 330,000 active; active = max response of -50% or lower; inconclusive = between -30% and -50%; inactive = -30% or higher; note: value at the top dose of about 77 µM; % is set by controls: 0 for no effect and ±100 for the full control effect
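Quantitative HTS of the MLSMR library against PI5P4Kalpha with substrate. ATP added last at 5 microM final; room temperature, 60 minutes. Remaining ATP depleted, ADP converted and read as luminescence.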
POLB inh = qHTS Assay for Inhibitors of DNA Polymerase Beta. P06746. Pol beta primer extension/strand displacement, fluorescence kinetic. Potency, µM (series often up to 114 µM), without a hit: at the highest dose activity change, negative = inhibition, usual class: inhibitors. 1.3% of 340,000 active; note: potency is the fitted concentration of half-maximal effect; % is set by controls: 0 for no effect and ±100 for the full control effect
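Homogeneous kinetic assay of primer extension and strand displacement by 10 nM Pol beta, preincubated 15 min at room temperature with compound before 50 nM substrate (final) was added. Read at 0 and 10 min; four-parameter Hill fit.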
WRN inhibitor = qHTS for Inhibitors of WRN Helicase | 0.46% of 360,000 active | WRN helicase unwinding, fluorescent forked duplex, kinetic | Potency, µM (titrated, usually from 114 µM), inactives show top-dose activity change, negative = inhibition, actives largely listed as inhibitors | Bifunctional 3'-5' exonuclease/ATP-dependent helicase WRN (Homo sapiens), Q14191; note: potency is the fitted concentration of half-maximal effect; % is set by controls: 0 for no effect and ±100 for the full control effect; nearly all actives have a fitted effect of over 55% in size
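Primary qHTS, 1536-well format. 20 nM WRN + compound, 15 min RT; start with 100 nM forked fluorophore/quencher duplex, 2 mM ATP (final); kinetic read ex 525/em 598 nm.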
POLI inh = qHTS for Inhibitors of Polymerase Iota | DNA polymerase iota (Homo sapiens), Q9UNA4 | Pol iota fluorescent replication assay, 10 min | Potency, µM (top dose mostly 115 µM), without a hit: at the top dose activity, negative = inhibition, actives largely listed as inhibitors | 1% of 390,000 active; note: potency is the fitted concentration of half-maximal effect
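Fluorescent replication assay read twice, at 0 min and 10 min after adding 50 nM (final) substrate. Enzyme (10 nM) and compounds were first incubated 15 min at room temperature; enzyme-free buffer wells were negative controls.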
PGK validate = qHTS for inhibitors of Phosphogylcerate Kinase: Hit Validation Screen; shares compounds with Pol kappa inh-1; TbPGK coupled GAPDH assay, Kinase-Glo luminescence; Potency, µM (highest dose often 57.5 µM), for inactives: at the highest dose activity change, negative = inhibition, actives largely listed as inhibitors; 79% of 500 active; AID 686980, 2013; note: potency is the fitted concentration of half-maximal effect; % is set by controls: 0 for no effect and ±100 for the full control effect; nearly all actives have a fitted effect of over 65% in size
POLI cherry-pick = qHTS for Inhibitors of Polymerase Iota: Confirmatory Assay for Cherry-picked Compounds; 77% of 1,500 active; shares compounds with Pol kappa inh-1; Pol iota primer extension, TAMRA/BHQ fluorescence; AID 720496, 2013; Potency, µM, usual class: inhibitors; note: potency is the fitted concentration of half-maximal effect
Pol kappa inh-2 = qHTS for Inhibitors of Polymerase Kappa: Confirmatory Assay for Cherry-picked Compounds; AID 720501, 2013; Potency, µM, most hits filed as inhibitors; purified Pol-kappa, fluorescent strand-displacement substrate; shares compounds with Pol eta inh-1; 76% of 920 active; note: potency is the fitted concentration of half-maximal effect
Pol eta inh-2 = qHTS for Inhibitors of Polymerase Eta: Confirmatory Assay for Cherry-picked Compounds. shares compounds with Pol eta inh-1. Pol eta primer extension, TAMRA/BHQ fluorescence, 10 min. Potency, µM, most hits filed as inhibitors. 64% of 2,600 active. AID 720502, 2013; note: potency is the fitted concentration of half-maximal effect
* = called active by the depositor; ? = inconclusive; nt = not tested or not shown; ! = not active in a repeat; [ ] = dose if it differs, or a comment. Unless noted, calls come from the whole dose curve; as a rule, active = well fitted curve in the direction sought with a large enough effect; inconclusive = small, poorly fitted or top-dose-only effect, or another doubt; inactive = no such curve, though single readings can be large; an effect the other way counts as inactive or inconclusive.

SMILES	Pol eta inh-1	Pol kappa inh-1	PI5P4Ka inh	POLB inh	WRN inhibitor	POLI inh	POLI cherry-pick	Pol eta inh-2	others
Cc1ccc(-n2ncc3c(Nc4cccc(C)c4C)ncnc32)cc1	-18%	-1%[60.1 µM]	nt	-10%	nt	-6%	nt	nt
COc1ccc(-n2c(=O)c3sc4ccccc4c3n(CC(=O)Nc3ccccc3F)c2=O)cc1	-1%	-3%	nt	39%	nt	32%	nt	nt
COc1cc(/C=C2\SC(=O)N(CC(=O)Nc3ccc(C)cc3)C2=O)cc(Cl)c1OCC(=O)O	?	?	-17	50µM*	50µM*	20µM*	4.2*	?	PGK validate=5.8µM*
CCN(CC)S(=O)(=O)c1nnc(NC(=O)c2ccc(Br)cc2)s1	-7%	-4%	nt	-9%	nt	-10%	nt	nt
CCOC(=O)c1nnn(C(CC)C(=O)Nc2c(C)cccc2C)c1C(=O)OCC (stereo not given)	7%	15%	nt	35%	nt	20%	nt	nt
O=C(O)CCCN1C(=O)/C(=C/c2cn(-c3ccccc3)nc2-c2cccs2)SC1=S	28µM*	?	3	22µM*	50µM*	35µM*	42*	76*
CC(Oc1ccc2ccccc2c1)C(=O)NNC(=O)Nc1ccccc1F (stereo not given)	-3%	-18%	1	?	1%	15%	nt	nt
Cc1cccc2cc(/C=N/NC(=O)c3ccccc3O)c(Cl)nc12	?	-3%	-1	28µM*	?	-14%	nt	?
CN(C)/C=C/C=C1C(=O)CCCC1=O	10µM*	79µM*	-1	20µM*	?	1.1µM*	67*	38*
Cc1nnc(NC(=O)CSCc2cc(=O)c3ccccc3[nH]2)s1	50µM*	-1%[60.1 µM]	nt	?	nt	79µM*	67*	?
COc1cc2c(-c3ccccc3Cl)nc3c(c(C)nn3-c3ccccc3)c2cc1OC	-23%	-2%	nt	-16%	nt	0%	nt	nt
NS(=O)(=O)c1ccc(N=Nc2c[nH]c(=O)c(O)c2)cc1	22µM*	?	-63*	?	?	14µM*	nt	54*	PGK validate=18µM*
O=C(O)CSc1nc2ccc(NC(=O)COc3ccc(Cl)cc3)cc2s1	11µM*	?	nt	25µM*	nt	79µM*	67*	30*
COc1cccc(-c2nc(-c3ccc(NC(=O)c4ccncc4)cc3)no2)c1	35µM*	-27%	-3	14µM*	-10%[57.1 µM]	?	11*	11*
Oc1ccc(/C=N/Nc2ccc(Cl)nn2)c(O)c1O	10µM*	?	-71*	18µM*	?	?	17*	30*
O=C(Nc1ccccc1N1CCOCC1)C1Cc2ccccc2CN1C(=O)c1ccco1 (stereo not given)	7%	4%	-19	1%	2%	11%	nt	nt
CC1=C(C#N)c2nc(N)c(C#N)c(C)c2/C1=C\c1ccc(OCC(=O)O)c(Cl)c1	7.9µM*	79µM*	?	-17%	?	?	47*	19*	Pol kappa inh-2=19*
O=C(O)c1ccccc1NS(=O)(=O)c1ccc(NNC(=S)Nc2ccc(OC(F)F)cc2)c([N+](=O)[O-])c1	25µM*	?	-82*	89µM*	?	?	75*	76*
COc1ccc(N=C2SCC(=O)N2C)cc1	-5%	nt	0	nt	2%	nt	nt	nt
CCCCC#Cc1nc(NC)c2ncn([C@@H]3O[C@H](CO)[C@@H](O)[C@H]3O)c2n1	nt	-2%[60.1 µM]	nt	nt	nt	nt	nt	nt
COc1cc(/C=C2\SC(=O)N(c3cccc(Cl)c3)C2=O)cc([N+](=O)[O-])c1O	?	?	-81*	6.3µM*	50µM*	6.3µM*	38*	?	PGK validate=4.6µM*;Pol kappa inh-2=4.2*
Cc1ccc(C(=O)O)cc1-c1ccc(/C=C2/NC(=O)N(c3ccccc3)C2=O)o1	2.8µM*	22µM*	?	5.6µM*	40µM*	14µM*	19*	30*	Pol kappa inh-2=19*
CCCCC/C=C\C/C=C\C/C=C\CCCCC(=O)O	20µM*	50µM*!	-54*	nt	?	40µM*	67*	30*	Pol kappa inh-2=21*
Cc1ccc(S(=O)(=O)N2CCN(c3nc(-n4cccn4)nc4ccccc34)CC2)cc1	nt	-3%	nt	nt	nt	?	nt	nt
CCOc1cc(/C=C2/NC(=S)NC2=O)ccc1OCc1ccc([N+](=O)[O-])cc1	?	-4%	-17	?	-28%[57.1 µM]	?	?	nt
COc1ccccc1-c1nnc2sc(-c3cnccn3)nn12	45µM*	-40%	nt	?	?	?	75*	?
COc1ccc2cc3cc(C(=O)Nc4cc(C)c(Cl)cc4OC)oc3nc2c1	0%	-10%	nt	33%	nt	-11%	nt	nt
O=[N+]([O-])c1cccc(-c2csc(N/N=C/c3cccc(O)c3)n2)c1	-6%	79µM*	?	1%	-7%[11.6 µM]	45µM*	38*	27*
CCC(=O)Nc1ccc2nc3c(=O)n(C)c(=O)n(C)c3nc2c1	-3%	11%	nt	26%	nt	14%	nt	nt
O=C(CCN1C(=O)/C(=C\C=C\c2ccccc2)SC1=S)Nc1cccc(C(=O)O)c1	22µM*	79µM*	?	50µM*	?	-20%	75*	54*
